Molecules are shown by their SMILES. Compounds without any hit were thinned out: in the full panel of roughly 83,000, 20% have a hit.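 In brief: 96-well plates, 48 h treatment, single concentration, percent growth endpoint.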 Values without a mark were called inactive. Activity calls are given as the source filed them. The calls were made as follows: active = growth percent below 10; inactive = the rest.

Test systems include NCI-H23 lung; NCI-H226 lung; NCI-H322M lung; HOP-62 NSCLC; NCI-H460 lung; NCI-H522 lung; A549/ATCC NSCLC; 786-0 renal; COLO 205 colon; DU-145 prostate; K-562 leukemia; MDA-MB-231 breast; SF-268 CNS; SF-295 CNS; SF-539 CNS; UACC-257 melanoma; M14 melanoma; MALME-3M melanoma; RXF 393 renal.
Assay in all cases: NCI-60 one-dose screen, 48 h (100 = growth as untreated, 0 = no growth, -100 = all killed)
Common to all, as to conditions: 10 µM

In the case of `O=C(N/N=C/c1ccccc1O)Nc1nn[nH]n1`, the growth in the assay on NCI-H23 lung was 106%; in the assay on NCI-H226 lung, 96.4%; in the assay with NCI-H322M lung it was 97%; in the assay on HOP-62 NSCLC it was 111%; with NCI-H460 lung, 102%; with NCI-H522 lung it was 95.4%. Further, the growth was 108% with A549/ATCC NSCLC; 108% with 786-0 renal; 109% with COLO 205 colon; 116% in the assay on DU-145 prostate; 128% in the assay on K-562 leukemia; 102% with MDA-MB-231 breast. Moreover, the growth with SF-268 CNS was 113%; in the assay on SF-295 CNS it was 102%; with SF-539 CNS, 96.9%; in the assay with UACC-257 melanoma, 104%; with M14 melanoma it was 103%.
For the compound `CN(C)c1ccc2nc3ccc(=N)cc-3sc2c1`, the growth with NCI-H23 lung is 14.7%; in the assay on NCI-H226 lung it was 77.1%; in the assay on NCI-H322M lung, 85.4%; with HOP-62 NSCLC it was 54.4%; with NCI-H460 lung it was 56.7%; in the assay with NCI-H522 lung, 14.7%. Further, the growth in the assay with A549/ATCC NSCLC is 13.6%; with 786-0 renal it was 66.2%; in the assay on DU-145 prostate, 86.7%; with K-562 leukemia, 20.1%; in the assay on MALME-3M melanoma, 8.19% (active); with MDA-MB-231 breast it was 11.5%. For the same compound, the growth with RXF 393 renal is 70.7%; in the assay on SF-268 CNS it was 54.2%; in the assay on SF-295 CNS, 86.1%; in the assay with SF-539 CNS it was -11.3% (active); in the assay with UACC-257 melanoma, 13.9%; in the assay with M14 melanoma, 24.7%.
With `Cc1c(O)cnc2nn(-c3ccccc3)c(=N)n12`, the growth was 102% with NCI-H23 lung; 100% in the assay on NCI-H226 lung; 114% with NCI-H322M lung; 98.3% with HOP-62 NSCLC; 103% with NCI-H460 lung; 96.1% in the assay with A549/ATCC NSCLC. Moreover, the growth is 102% in the assay on 786-0 renal; 123% with COLO 205 colon; 110% with DU-145 prostate; 101% in the assay with K-562 leukemia; 124% in the assay on MALME-3M melanoma; 103% in the assay with MDA-MB-231 breast. For the same compound, the growth is 111% in the assay with RXF 393 renal; 113% with SF-268 CNS; 99.1% with SF-295 CNS; 99.6% in the assay with SF-539 CNS; 114% in the assay with M14 melanoma.
Regarding `COCCCNC(=O)c1nnn2c1nc(N)c1cc(Cl)ccc12`, the growth with NCI-H23 lung is 98.4%; in the assay with NCI-H226 lung, 94.1%; with NCI-H322M lung, 88.9%; in the assay with HOP-62 NSCLC, 80.4%; in the assay on NCI-H460 lung, 102%; in the assay on A549/ATCC NSCLC it was 106%. Also, the growth was 96.6% in the assay on 786-0 renal; 77.7% in the assay with COLO 205 colon; 105% with DU-145 prostate; 34.6% in the assay with K-562 leukemia; 65.1% in the assay with MALME-3M melanoma; 100% in the assay on MDA-MB-231 breast. The growth in the assay with RXF 393 renal was 103%; with SF-268 CNS, 94.1%; with SF-295 CNS it was 91.7%; in the assay on SF-539 CNS, 94%; in the assay with M14 melanoma, 79.3%.
With `CC1=CC(=O)c2ccccc2C1=O`, the growth in the assay with NCI-H23 lung was 101%; in the assay on NCI-H226 lung it was 101%; in the assay with NCI-H322M lung, 99.2%; with HOP-62 NSCLC, 105%; with NCI-H460 lung it was 115%; in the assay on NCI-H522 lung, 114%. In addition, the growth is 94.1% in the assay with A549/ATCC NSCLC; 106% with 786-0 renal; 108% in the assay on COLO 205 colon; 113% with DU-145 prostate; 98.8% in the assay on MDA-MB-231 breast; 119% in the assay on SF-268 CNS. The growth in the assay on SF-295 CNS was 109%; in the assay on SF-539 CNS it was 104%; in the assay on UACC-257 melanoma, 104%; with M14 melanoma it was 107%.
For the compound `CC(=O)Nc1cccc(Cl)c1C`, the growth was 103% in the assay on NCI-H23 lung; 102% with NCI-H226 lung; 94% with NCI-H322M lung; 100% in the assay on HOP-62 NSCLC; 106% in the assay with NCI-H460 lung; 87.7% in the assay with NCI-H522 lung. The growth is 88.2% in the assay on A549/ATCC NSCLC; 96.5% in the assay on 786-0 renal; 107% in the assay with COLO 205 colon; 106% in the assay on DU-145 prostate; 101% in the assay with MALME-3M melanoma; 99.5% with MDA-MB-231 breast. Also, the growth with RXF 393 renal was 106%; in the assay on SF-268 CNS, 92.3%; in the assay with SF-295 CNS, 105%; in the assay with SF-539 CNS it was 107%; with UACC-257 melanoma, 84.9%; in the assay on M14 melanoma it was 108%.
Regarding `Cc1nc2ccccc2c(C(=O)O)c1O`, the growth is 104% in the assay on NCI-H23 lung; 91% in the assay with NCI-H226 lung; 117% with NCI-H322M lung; 88.3% in the assay with HOP-62 NSCLC; 110% with NCI-H460 lung; 104% in the assay on NCI-H522 lung. Further, the growth in the assay on A549/ATCC NSCLC was 103%; with 786-0 renal, 103%; in the assay on DU-145 prostate it was 127%; in the assay on K-562 leukemia, 127%; in the assay on MDA-MB-231 breast, 101%; in the assay with RXF 393 renal, 107%. Also, the growth is 110% in the assay on SF-268 CNS, 98.1% in the assay with SF-539 CNS, 96.7% in the assay on UACC-257 melanoma and 90.3% in the assay with M14 melanoma.
For the compound `CCOC(=O)C/C(C)=N\O`, the growth with NCI-H23 lung is 100%; with NCI-H226 lung, 98.4%; with NCI-H322M lung, 97.9%; with HOP-62 NSCLC, 90.2%; in the assay on NCI-H460 lung, 106%; in the assay on A549/ATCC NSCLC, 95.6%. Further, the growth with 786-0 renal is 96.1%; in the assay on COLO 205 colon, 104%; in the assay on DU-145 prostate it was 107%; with K-562 leukemia, 94.4%; with MALME-3M melanoma, 98.9%; in the assay on MDA-MB-231 breast, 105%. For the same compound, the growth with RXF 393 renal was 113%; with SF-268 CNS, 103%; in the assay on SF-295 CNS it was 91.6%; with SF-539 CNS, 107%; in the assay on M14 melanoma, 101%.
For `COc1cc(CN)ccc1O`, the growth in the assay on NCI-H23 lung is 99.4%; in the assay on NCI-H226 lung, 99.8%; in the assay with NCI-H322M lung, 89.7%; in the assay with HOP-62 NSCLC, 98.3%; in the assay with NCI-H460 lung, 91.4%; in the assay on NCI-H522 lung, 88%. For the same compound, the growth was 98.6% with A549/ATCC NSCLC; 100% in the assay with 786-0 renal; 91.2% with DU-145 prostate; 71.7% in the assay with K-562 leukemia; 79.3% in the assay on MALME-3M melanoma; 86.9% in the assay with MDA-MB-231 breast. For the same compound, the growth was 95% in the assay on RXF 393 renal; 100% in the assay on SF-268 CNS; 94.9% in the assay with SF-539 CNS; 94.1% with UACC-257 melanoma; 101% with M14 melanoma.
For `O=C(N/N=C\c1cc(Br)cc(Br)c1O)N/N=C/c1cc(Br)cc(Br)c1O`, the growth was 67.1% in the assay with NCI-H23 lung; 50.6% in the assay on NCI-H226 lung; 42.2% in the assay on NCI-H322M lung; 52.8% in the assay on HOP-62 NSCLC; 69.8% in the assay with NCI-H460 lung; 22.3% in the assay with NCI-H522 lung. The growth in the assay with 786-0 renal is 46.5%; in the assay on COLO 205 colon it was 62.1%; in the assay on DU-145 prostate it was 75.2%; in the assay with K-562 leukemia, 22.9%; with MALME-3M melanoma, 70.2%; with MDA-MB-231 breast, 72%. The growth was 51.1% with SF-268 CNS, 6.45% (active) in the assay on SF-295 CNS, 35.5% in the assay with SF-539 CNS and 55.2% with M14 melanoma.
